The supplement of paper PMC3334620
Whole data set: some 33,000 sequences, median “E-score (-0.5 to 0.5)” near -0.0034, cut for the highest 2% near 0.25. Only a selection was taken, and the highest values are over-represented in it overall.

These sequences were tested against T1, Yap3 (UniProt P38749) (assay: PBM E-score (8-mer binding enrichment) (E-score (-0.5 to 0.5)); higher = stronger / more preferred TF binding). Settings: protein concentration: 100 nM; construct: GST-full length.
T1 sequence: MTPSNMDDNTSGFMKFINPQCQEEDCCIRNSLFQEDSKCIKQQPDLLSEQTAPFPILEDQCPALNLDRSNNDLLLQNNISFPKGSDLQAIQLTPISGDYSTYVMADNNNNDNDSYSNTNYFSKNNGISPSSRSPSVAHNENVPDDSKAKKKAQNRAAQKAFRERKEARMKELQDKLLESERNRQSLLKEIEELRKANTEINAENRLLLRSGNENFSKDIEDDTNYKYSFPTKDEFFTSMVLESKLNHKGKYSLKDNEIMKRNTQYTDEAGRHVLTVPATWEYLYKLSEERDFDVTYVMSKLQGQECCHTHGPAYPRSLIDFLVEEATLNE
Procedure, shortened: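 The E-score, a modified Wilcoxon-Mann-Whitney statistic, was computed by the Universal PBM Analysis Suite for every ungapped eight-base word pooled with its reverse complement. Scans behind it were normalised with masliner after bound GST-tagged yeast transcription factors were detected with fluorescent anti-GST. The proteins, at about 100-200 nM, had been applied to universal all-10-mer Agilent arrays made double-stranded by primer extension.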

Sequence	PBM E-score
CTAAATAA	0.155
ATATCACG	0.181
AATTATGA	0.278
GGCATCGA	-0.125
GCTCCTTA	0.0472
AAACGGAG	0.0915
AGGATCAG	-0.151
TATAAATA	0.301
CTGTTCAA	0.0116
GATATATA	0.271
CTCAAGAC	-0.133
AATAAATG	0.216
CAGAACAA	0.248
ATTACTGG	-0.0154
TACAGAAA	0.262
TATAACCA	0.269
CATAATCC	0.0889
AATATTAC	0.31
AGGATGAA	0.0231
TGCGTGAA	0.107
CCACTTAC	0.257
ATATACAA	0.322
ACGAAAAG	0.153
ATTTTATC	0.235
GGATAAAA	0.194

Sequence	PBM E-score
GGGCTGCA	-0.195
AAACGTAT	0.145
AAAATAAC	0.0743
GATTGGTA	0.305
CCGATGTC	0.0178
CATTGTTC	0.125
CAAAATTA	0.163
CAGAGAAA	0.278
CGCATTGA	0.125
ACTTATAG	-0.0355
ATTACACA	0.255
AGATTCGC	-0.0247
CATTTCAA	0.265
ACAAAACC	0.272
ACAATTAT	0.248
AGTAAACT	0.0322
AGTGGTAC	0.0484
ATGCATTC	0.0938
CATGGGCA	-0.0447
CATTAATG	0.212
ATGACTAG	0.07
GATGGGGA	-0.0817
TAATAGAA	0.257
ACGCGCAC	-0.015
CATCTCAA	0.108

Sequence	PBM E-score
AAGTGGAC	-0.033
TAATACTA	0.367
GTAATTTA	0.238
AATCGACT	-0.0232
GTTATTTA	0.165
TACAACTA	-0.028
CGTTCTGA	-0.106
GTAGCGTA	0.0978
ACGTAAAG	0.184
CATGCTTC	-0.024
AATGATAA	0.177
AGTACGTG	-0.0755
GCCAGTAA	-0.206
CTTTATAC	0.114
ACGAAAAA	0.0676
ATGTAATA	0.371
AAAAGTGA	0.132
AAGTGTTA	0.112
GTGCCGCA	-0.0486
TTAATTAA	0.0675
CATATTAC	0.282
GGAATTAC	0.235
AATAGATC	0.08
AAATAAGT	0.145
AGCTTGAC	-0.0896

Sequence	PBM E-score
ATTGTATA	0.298
AACGGAAA	0.171
CCGATTTA	0.107
AACAAAGT	0.221
GCATAAAA	0.147
GCATTACA	0.1
ACCATATA	0.285
ATGTACCA	-0.0322
GTGTAACA	-0.00489
ATGAAATA	0.288
GGACAGCA	-0.0442
GAACTAAA	0.0567
ACATTTCG	0.0557
TCCATGGA	0.142
GTGTGAAA	0.133
AAATTGTC	0.154
AACGGCGG	-0.208
CCGTGGAA	-0.00863
AATATGAG	0.0655
ATGGCACC	-0.14
ACTAATGA	0.264
AGATCACG	0.128
ACTTTGTA	0.0238
ACCAAAAA	0.277
AACTATTC	0.125

Sequence	PBM E-score
AAAGACTG	-0.0469
CTGTTTCA	0.0525
ATAAAACG	0.206
CCGCCAGC	-0.196
GCTTTGTA	0.259
AAGGCCAC	-0.143
GAAATCCA	0.0886
GGCTACAC	-0.166
ATGAGTAA	0.284
CGAGATAA	0.29
GCGATTTA	0.0749
AATAGAAC	0.16
GCAGCAAA	-0.0366
AATTTTAA	0.212
TATGGCCA	0.0682
TAGCGGAA	-0.00131
GAAGGCAC	-0.128
ATTATCGC	0.304
ACTACGTG	-0.166
GTCGGGTA	0.0387
ACTCTGCC	-0.104
ATAATGTC	0.195
GGAATTTA	0.173
ACTTTATA	0.259
TCCGCAAA	0.0357

Sequence	PBM E-score
AGAATTTC	-0.00706
TCGTCGAA	0.0355
ACAATACG	0.0668
ACTACGTC	-0.0702
GTCGCGAC	0.324
ATTATTCC	0.248
AGAATAAT	0.24
CGCGATTC	0.198
ATATTCTA	0.175
CGATCGGC	0.00629
CCTTTATA	0.0052
ACAATTTA	0.193
GTATGAGA	0.158
ATTACAAT	0.125
AAGTTATA	0.175
AATGAGCA	-0.00708
ATTAAAAC	0.236
ATAGAGGA	-0.186
CGGTTTTA	-0.106
AGGGGTTG	-0.134
AAAGGTAA	0.0127
ACTGGACC	-0.196
ATTTGTTC	0.321
TAACGATA	0.261
AACTATAG	0.0554

Sequence	PBM E-score
CCTGTAAA	-0.0789
AGCTCTAG	-0.0862
ACTTTACT	0.284
CAATAACA	0.0825
ATACGTTA	0.0384
CACATTGC	0.0928
CTGAGTAA	0.246
AATAATAC	0.296
AAGTACGG	-0.0366
ATAATTGA	0.308
TATATGAA	0.203
GTTCATTA	0.259
CACGAACA	0.192
ACCCCCAT	-0.246
GATTGCGA	0.108
GCGTAATA	0.305
ATAATAAG	0.194
ATCCGTTC	0.057
CAAGCTAA	-0.0766
ATTATGTA	0.267
ATTTTTAC	0.0674
AAACTAAC	0.232
